Inconclusive results are not listed. Calls of active or inactive are those of the source. The call rests on the fitted dose curve; in most records, active means well fitted curve in the direction sought with a large enough effect in the repeat runs; inconclusive means weak or mixed curves; inactive means no such curve, though single readings can be large; an effect the other way counts as inactive or inconclusive.
Legend:
[1] = A CellTox Green Cytotoxicity Assay to monitor cytotoxicity in HEK293 cells - 40 hour (AID 1224871); further: nearly all actives have a fitted effect of over 45% in size
Summary of the method: (§1)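 Cytotoxicity was tracked continuously in HEK293 cells by a DNA-binding dye excluded from viable cells. Compounds were transferred in DMSO 5 h after seeding; fluorescence was recorded at intervals up to 40 h.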

[2] = qHTS RealTime-Glo MT Cell Viability Assay in HepG2 cells - 8 hour (AID 1224873); further: nearly all actives have a fitted effect of over 55% in size
Summary of the method: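 HepG2 cells mixed with RealTime-Glo MT reagents (NanoLuc plus cell-permeant prosubstrate) were seeded at 600 cells/well, incubated 5 h at 37 C/5% CO2, then pinned with compounds in DMSO; nonlytic luminescence tracked viability during 40 h treatment.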

[3] = A CellTox Green Cytotoxicity Assay to monitor cytotoxicity in HEK293 cells - 24 hour (AID 1224875); further: series mostly up to about 77 µM; nearly all actives have a fitted effect of over 45% in size
Summary of the method: as §1

[4] = A CellTox Green Cytotoxicity Assay to monitor cytotoxicity in HepG2 cells - 16 hour (AID 1224876); further: nearly all actives have a fitted effect of over 45% in size
Summary of the method: (§2)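 Real-time, homogeneous cytotoxicity readout: dead-cell DNA staining by CellTox Green in HepG2 monolayers, fluorescence measured at timed intervals up to 40 h of continuous compound exposure.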

[5] = qHTS RealTime-Glo MT Cell Viability Assay in HepG2 cells - 32 hour (AID 1224877); further: nearly all actives have a fitted effect of over 55% in size
Summary of the method: (§3)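 Tox21 10K library screened in qHTS format on HepG2 cells carrying RealTime-Glo reagents. Compounds were added after a 5 h preincubation, and the luminescent signal from continuous culture was measured repeatedly during 40 h treatment.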

[6] = A CellTox Green Cytotoxicity Assay to monitor cytotoxicity in HepG2 cells - 24 hour (AID 1224878); further: nearly all actives have a fitted effect of over 45% in size
Summary of the method: as §2

[7] = A CellTox Green Cytotoxicity Assay to monitor cytotoxicity in HepG2 cells - 40 hour (AID 1224879); further: nearly all actives have a fitted effect of over 40% in size
Summary of the method: as §2

[8] = qHTS RealTime-Glo MT Cell Viability Assay in HEK293 cells - 0 hour (AID 1224880)
Summary of the method: (§4)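 Nonlytic bioluminescent viability monitoring. HEK293 at 600 cells/well with reagent; 5 h settle; compound transfer by pintool; plates held at 37 C and read at set time points.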

[9] = A CellTox Green Cytotoxicity Assay to monitor cytotoxicity in HEK293 cells - 32 hour (AID 1224881); further: nearly all actives have a fitted effect of over 40% in size
Summary of the method: as §1

[10] = A CellTox Green Cytotoxicity Assay to monitor cytotoxicity in HepG2 cells - 0 hour (AID 1224882); further: nearly all actives have a fitted effect of over 35% in size
Summary of the method: as §2

[11] = A CellTox Green Cytotoxicity Assay to monitor cytotoxicity in HepG2 cells - 32 hour (AID 1224883); further: nearly all actives have a fitted effect of over 50% in size
Summary of the method: as §2

[12] = A CellTox Green Cytotoxicity Assay to monitor cytotoxicity in HEK293 cells - 8 hour (AID 1224884); further: nearly all actives have a fitted effect of over 35% in size
Summary of the method: as §1

[13] = qHTS RealTime-Glo MT Cell Viability Assay in HepG2 cells - 16 hour (AID 1224885); further: nearly all actives have a fitted effect of over 50% in size
Summary of the method: as §3

[14] = qHTS RealTime-Glo MT Cell Viability Assay in HEK293 cells - 24 hour (AID 1224886); further: top concentration of the series differs between compounds; nearly all actives have a fitted effect of over 50% in size
Summary of the method: (§5)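 Luminescence generated by NanoLuc from substrate produced by living HEK293 cells served as the viability signal. Each value reflects the reading at its stated time point during continuous 40 h compound exposure at 37 C.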

[15] = qHTS RealTime-Glo MT Cell Viability Assay in HepG2 cells - 0 hour (AID 1224889); further: nearly all actives have a fitted effect of over 50% in size
Summary of the method: as §3

[16] = A CellTox Green Cytotoxicity Assay to monitor cytotoxicity in HepG2 cells - 8 hour (AID 1224890); further: nearly all actives have a fitted effect of over 45% in size
Summary of the method: as §2

[17] = qHTS RealTime-Glo MT Cell Viability Assay in HEK293 cells - 8 hour (AID 1224887)
Summary of the method: as §4

[18] = A CellTox Green Cytotoxicity Assay to monitor cytotoxicity in HEK293 cells - 16 hour (AID 1224888); further: nearly all actives have a fitted effect of over 35% in size
Summary of the method: as §1

[19] = qHTS RealTime-Glo MT Cell Viability Assay in HEK293 cells - 16 hour (AID 1224872)
Summary of the method: as §5

[20] = qHTS RealTime-Glo MT Cell Viability Assay in HEK293 cells - 40 hour (AID 1224874); conditions: RealTime-Glo luminescence; max response: active compounds read low; further: nearly all actives have a fitted effect of over 50% in size
Summary of the method: as §4
On the % scale 0 is the no-effect control and ±100 the full control effect.

CC1CCCCC1NC(=O)Nc1ccccc1 (stereo not given)
inactive: Potency [1] | Potency [2] | Potency [3] | Potency [4] | Potency [5] | Potency [6] | Potency [7] | outcome [8] | Potency [9] | outcome [10] | Potency [11] | Potency [12] | Potency [13] | Potency [14] | Potency [15] | Potency [16]

COC(=O)c1ccccc1S(=O)(=O)NC(=O)N(C)c1nc(C)nc(OC)n1
inactive: Potency [1] | Potency [2] | Potency [3] | Potency [4] | Potency [5] | Potency [6] | Potency [7] | outcome [8] | Potency [9] | outcome [10] | Potency [11] | Potency [12] | Potency [13] | Potency [14] | Potency [17] | Potency [18] | Potency [15] | Potency [16]

CC(=O)C(Cl)Cl
inactive: Potency [1] | Potency [19] | max response [20] 7% | Potency [3] | Potency [4] | Potency [5] | Potency [6] | outcome [8] | Potency [9] | outcome [10] | Potency [12] | Potency [13] | Potency [14] | Potency [17] | Potency [15] | Potency [16]

COCC(=O)N(c1c(C)cccc1C)N1CCOC1=O
inactive: Potency [1] | Potency [2] | max response [20] 0.893% | Potency [3] | Potency [4] | Potency [5] | Potency [6] | Potency [7] | outcome [8] | Potency [9] | outcome [10] | Potency [11] | Potency [12] | Potency [13] | Potency [14] | Potency [17] | Potency [15]

CCN(CC)c1nc(C)cc(OP(=S)(OC)OC)n1
inactive: Potency [1] | Potency [2] | max response [20] 2.28% | Potency [3] | Potency [4] | Potency [5] | Potency [6] | Potency [7] | outcome [8] | Potency [9] | Potency [11] | Potency [12] | Potency [13] | Potency [14] | Potency [17] | Potency [18] | Potency [15] | Potency [16]

CC1CN1P(=O)(N1CC1C)N1CC1C (stereo not given)
inactive: Potency [1] | Potency [2] | max response [20] 6.96% | Potency [3] | Potency [4] | Potency [5] | Potency [6] | Potency [7] | outcome [8] | Potency [9] | outcome [10] | Potency [11] | Potency [12] | Potency [13] | Potency [14] | Potency [17] | Potency [16]

CC(C)(C)OC(=O)c1ncn2c1[C@@H]1CCCN1C(=O)c1c(Br)cccc1-2
inactive: Potency [1] | Potency [2] | max response [20] -21.6% | Potency [3] | Potency [4] | Potency [5] | Potency [6] | Potency [7] | outcome [8] | Potency [9] | outcome [10] | Potency [11] | Potency [12] | Potency [13] | Potency [14] | Potency [17] | Potency [18] | Potency [15]
